# Bioassay records deposited in PubChem by National Center for Advancing Translational Sciences (NCATS).
# Rows were chosen to be rich in hits. Some 21% of all compounds tested hit in one or more screens of this group.
# HCMV antiviral: blocks human cytomegalovirus replication; HFF cells, HCMV-luciferase reporter, 72 h; stronger effect = lower value; activity change, negative = inhibition, % at 57.5 µM; actives 4.5% (n = 410,000); in the data active = activity change below about -60%; inconclusive = no clear call, values can overlap the other calls; inactive = above about -39%
#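 After 16 h attachment at 37C, HFF cells received test compound and HCMV-luciferase (1 PFU/cell); reporter luminescence read 72 h later, data normalized against buffer-only and known inhibitor Salinomycin.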
# Shiga inhibitor: Shiga toxin inhibition. Vero cells, Shiga toxin protein synthesis inhibition reporter. inhibition, % at 38.7 µM. actives 9.2% (n = 290,000); in the data active = inhibition mostly above about 28%, no sharp cut-off; inactive = mostly below about 43%
# HCV inhibitor: blocks hepatitis C virus; Huh7.5.1 HCVcc-Cre infection, luciferase reporter, 44 h; Potency, µM (titrated, usually from 41.8 µM), actives largely listed as inhibitors; actives 3.4% (n = 340,000); AID 651820
#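 After 44 h co-culture of compound, cells and HCVcc-Cre (~0.5 moi), substrate is added for 15 min at room temperature and luciferase measured over 15 sec. Cells were seeded at 1,000/well and pre-cultured 4 h.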
# Pf growth 96h: inhibits malaria parasite growth, 96 h | P. falciparum luciferase reporter growth, 96 h | Potency, µM (highest dose often 28.7 µM), actives largely listed as inhibitors | actives 6.9% (n = 320,000) | AID 504834
#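 Luminescence readout: decreased luciferase signal marks inhibited growth of reporter-expressing P. falciparum in infected red cells (2% hematocrit, 0.05% parasitemia final), exposed to compound two generations (96 h, 37 C, 5% CO2).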
# CHX counter: counter-screen for Shiga toxin inhibitors: cycloheximide protein synthesis inhibition; cell reporter, cycloheximide protein synthesis inhibition counterscreen; actives 12% (n = 300,000); AID 2314; max response, %; in the data active = max response mostly above about 13%, no sharp cut-off; inactive = mostly below about 14%; note: read at 38.3 µM for the half of the compounds with a filed dose
# Pf growth 48h: inhibits P. falciparum growth in the first generation, 48 h; Potency, µM (series often up to 28.7 µM), actives largely listed as inhibitors; AID 504832; actives 5.9% (n = 310,000); P. falciparum luciferase growth in erythrocytes, 48 h
#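 Luminescence readout; reporter = integrated firefly luciferase in P. falciparum. RBC culture at 2% hematocrit, 0.1% parasitemia final, 37 C/5% CO2; decreased signal taken as growth inhibition.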
# Hits are given with their value; - = inactive; ? = inconclusive; . = no result shown; [ ] = remark or other dose. Unless noted, calls come from the whole dose curve; as a rule, active = well fitted inhibition curve with a large enough effect; inconclusive = small, poorly fitted or top-dose-only effect, or another doubt; inactive = no such curve, though single readings can be large or run the other way.
SMILES,HCMV antiviral,Shiga inhibitor,HCV inhibitor,Pf growth 96h,CHX counter,Pf growth 48h
CCOC(=O)N1CCN(C(=O)c2ccc3oc(CCc4ccccc4)nc3c2)CC1,-,.,.,.,.,.
CC(C(=O)O)c1ccc(C(=O)c2ccccc2)s1 (configuration not stated),-,.,-,-,.,-
C=CCO/N=C(/C)c1ccc(Oc2cnccn2)cc1,-,47,-,-,27,-
Cc1ccc(N(CC(=O)NCc2ccccc2)C(=O)CCC(=O)Nc2ccccn2)cc1,-,-,-,-,-,-
COc1ccc(CCC(C)N2CCC(Oc3ccc(C(=O)N4CCCC4)cc3)CC2)cc1 (configuration not stated),-,-,?,?,-,12µM
CCc1ccc(C(C)NC(=O)/C=C/c2ccc(Br)cc2)cc1 (configuration not stated),-,-,-,.,-,-
Cc1cccc(N2CCN(C(=O)c3ccc(CS(=O)(=O)c4ccccc4C)o3)CC2C)c1 (configuration not stated),-66.8,-,-,-,-,13.1µM
O=S(=O)(N1CCCCC1)N1CCN(CC(O)COc2ccc3cc(Br)ccc3c2)CC1 (configuration not stated),?,-,?,-,-,.
COc1ccccc1C(=O)Nc1c(C(=O)Nc2cc(Cl)ccc2C)sc2nc(C)cc(C)c12,-101.9,.,.,.,.,.
O=C(/C=C/c1ccco1)OCC1CCCN2CCCCC12 (configuration not stated),-,-,?,-,-,-
CCN(CC)C(=O)c1nn(-c2ccc(OC)cc2)c(=O)c2c(N)scc12,.,-,.,.,-,.
CCCCOc1ncnc2c1[nH]c1ccccc12,-,37,4.5µM,-,22,?
Cc1ccc(CN(Cc2cc3cc4c(cc3[nH]c2=O)OCCO4)Cc2nnnn2Cc2ccco2)cc1,-,-,?,?,-,.
O=c1cc(N2CCN(Cc3ccccc3)CC2)[nH]c(=O)n1Cc1ccc(F)cc1,-,-,-,3.7µM,-,-
CCOc1ccc(NC(=O)CCNC(=O)Cn2ccc3ccccc3c2=O)cc1,.,-,-,?,-,-
COc1cc2cc(CNc3ccccc3)c(=O)n(CC(=O)Nc3cc(C)cc(C)c3)c2cc1OC,-,.,.,.,.,.
O=C(COC(=O)c1ccc(S(=O)(=O)N2CCCCC2)cc1)Nc1ccccc1,-,.,-,-,.,-
CSCCC(NC(=O)c1ccccc1Cl)C(=O)NCC(c1ccco1)N1CCCCC1 (configuration not stated),-,.,-,7.38µM,.,14.7µM
C/C(=N\N1CCCCCC1)c1c(O)n(C2CCCCC2)c(=O)[nH]c1=O,-,-,-,13.1µM,-,?
COc1cccc(CN(C)C(=O)c2cc(COc3c(F)cccc3F)on2)c1,-,-,-,-,21.9,-
O=C(Nc1cccc(Cl)c1)Nc1ccccc1OCc1cc(=O)n2ccccc2n1,-,.,.,.,.,.
S=C(NCC1CCCO1)Nc1ccc(Cl)cc1Cl (configuration not stated),-,143.5,-,?,46.2,-
CC(=O)c1ccc(NC(=O)CCc2nnc3ccc(N4CCC5(CC4)OCCO5)nn23)cc1,-,82,-,-,47,-
COC(=O)[C@H]1C[C@@H]1[C@H](NC(=O)[C@H]1C[C@@H]1[C@H](NC(=O)OCc1ccccc1)c1ccccc1)c1ccccc1,-,-,-[8.37 µM],15µM,-,?
CCOC(=O)C1Nc2ccc(C)cc2C2C=CCC12 (configuration not stated),-,.,-,.,.,.
SMILES,HCMV antiviral,Shiga inhibitor,HCV inhibitor,Pf growth 96h,CHX counter,Pf growth 48h
CCOc1ccc(NC(=O)c2ccccc2OC)cc1,-,-,-,.,40,-
COc1ccc2nc3c(cc2c1)Cn1c-3nc2ccccc2c1=O,.,-,.,.,-,.
O=C(CSc1nnnn1-c1ccc2c(c1)OCCO2)N1CCN(C(=O)c2ccco2)CC1,-,-,-,-,-,-
O=C(NC(=S)Nc1ccc(CN2CCOCC2)cc1)c1ccc(-c2cccc(Cl)c2)o1,?,-,14µM,-,-,?
NCCOc1ccccc1-c1ccccc1,-,-,-,-,-,-
COc1ccccc1Nc1cc(C(=O)NCCCN2CCOCC2)c2ccccc2n1,-,-,-,0.928µM,-,.
COc1ccccc1CNCc1cc(Br)ccc1OC,-,-,?,?,-,12µM
COc1cccc(-c2nn(C)c3sc(C(=O)NCCc4cccc(C)c4)cc23)c1,-69,.,.,.,.,.
